Assay results taken from PubChem BioAssay (NCI).
Compounds without any hit were thinned out: in the full panel of roughly 83,000, 20% have a hit.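 96-well plates, one dose, 48 hours. Percent growth reported; active if below 10.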 The source made the active and inactive calls.

Experiments:
Test in all cases: NCI-60 one-dose screen, 48 h (100 = growth as untreated, 0 = no growth, -100 = all killed)
HCT-15 colon = conditions: 10 µM unless noted
HT29 colon = conditions: 10 µM unless noted
SNB-75 CNS = conditions: 10 µM unless noted
SNB-19 CNS = conditions: 10 µM unless noted
U251 CNS = conditions: 10 µM unless noted
PC-3 prostate = conditions: 10 µM unless noted
SK-MEL-5 melanoma = conditions: 10 µM unless noted
UACC-62 melanoma = conditions: 10 µM unless noted
LOX IMVI melanoma = conditions: 10 µM unless noted
SK-MEL-28 melanoma = conditions: 10 µM unless noted
SK-MEL-2 melanoma = conditions: 10 µM unless noted
EKVX NSCLC = conditions: 10 µM
SN12C renal = conditions: 10 µM unless noted
UO-31 renal = conditions: 10 µM unless noted
TK-10 renal = conditions: 10 µM unless noted
ACHN renal = conditions: 10 µM unless noted
CCRF-CEM leukemia = conditions: 10 µM
MOLT-4 leukemia = conditions: 10 µM unless noted
CAKI-1 renal = conditions: 10 µM unless noted
A498 renal = conditions: 10 µM unless noted

Measured: growth

CC(C)(C)C(=O)OCOP(=O)(OCOC(=O)C(C)(C)C)C1CC(O)N(O)C1=O (stereo unspecified)
inactive: HCT-15 colon 34.7% | SNB-75 CNS 51.2% | SNB-19 CNS 16.1% | PC-3 prostate 58.9% | SK-MEL-5 melanoma 58.4% | LOX IMVI melanoma 30.4% | SK-MEL-2 melanoma 45.9% | EKVX NSCLC 66% | SN12C renal 11.6% | UO-31 renal 18.6% | TK-10 renal 63.6% | ACHN renal 42.7% | MOLT-4 leukemia 24.5%
active: HT29 colon 6.67% | U251 CNS 6.74% | UACC-62 melanoma 9.68% | SK-MEL-28 melanoma 8.22% | CCRF-CEM leukemia 4.09%

O=CN/N=C/c1ccc(Cl)c([N+](=O)[O-])c1
active: HT29 colon 6.89% | PC-3 prostate 1.87% | TK-10 renal 8.5%
inactive: HCT-15 colon 47.3% | SNB-75 CNS 62.2% | SNB-19 CNS 32.5% | U251 CNS 11.9% | SK-MEL-5 melanoma 14.2% | UACC-62 melanoma 18% | LOX IMVI melanoma 17% | SK-MEL-28 melanoma 43% | SK-MEL-2 melanoma 41.1% | SN12C renal 21.2% | UO-31 renal 80.1% | ACHN renal 44.2% | CAKI-1 renal 41.1% | A498 renal 56% | CCRF-CEM leukemia 15.3% | MOLT-4 leukemia 20.6%

O=C(CBr)OCc1ccc([N+](=O)[O-])o1
inactive: HCT-15 colon 93.9% | HT29 colon 104% | SNB-75 CNS 91.4% | SNB-19 CNS 104% | U251 CNS 92.1% | PC-3 prostate 76.2% | SK-MEL-5 melanoma 113% | UACC-62 melanoma 90.4% | LOX IMVI melanoma 83% | SK-MEL-28 melanoma 99.2% | SK-MEL-2 melanoma 97.9% | EKVX NSCLC 124% | SN12C renal 98.8% | TK-10 renal 101% | ACHN renal 89.6% | CAKI-1 renal 53.8% | A498 renal 117% | CCRF-CEM leukemia 74.1% | MOLT-4 leukemia 95.6%

CC[n+]1c(C)ccc2cc(C)ccc21
inactive: HCT-15 colon 94.5% | HT29 colon 108% | SNB-75 CNS 83.7% | SNB-19 CNS 92.7% | U251 CNS 93.5% | PC-3 prostate 104% | SK-MEL-5 melanoma 99.2% | UACC-62 melanoma 96.1% | LOX IMVI melanoma 90.8% | SK-MEL-28 melanoma 105% | SK-MEL-2 melanoma 106% | EKVX NSCLC 72.6% | SN12C renal 96.8% | TK-10 renal 98.1% | ACHN renal 106% | CAKI-1 renal 113% | A498 renal 96.7% | CCRF-CEM leukemia 98% | MOLT-4 leukemia 89.9%

c1cc[c]([Bi]([c]2ccccc2)[c]2ccccc2)cc1
inactive: HCT-15 colon 103% | HT29 colon 112% | SNB-75 CNS 76.9% | SNB-19 CNS 102% | U251 CNS 99.6% | PC-3 prostate 85.2% | SK-MEL-5 melanoma 97.8% | UACC-62 melanoma 94.6% | LOX IMVI melanoma 98.6% | SK-MEL-28 melanoma 102% | SK-MEL-2 melanoma 116% | SN12C renal 97.1% | UO-31 renal 84.8% | TK-10 renal 94.6% | ACHN renal 105% | CAKI-1 renal 88.6% | A498 renal 89.3% | CCRF-CEM leukemia 86.5% | MOLT-4 leukemia 108%

CCCCCCCCC1OC1CCCCCCCC(=O)O (stereo unspecified)
inactive: HCT-15 colon 96.6% | HT29 colon 118% | SNB-75 CNS 92.9% | SNB-19 CNS 101% | U251 CNS 91.3% | PC-3 prostate 89.9% | SK-MEL-5 melanoma 98% | UACC-62 melanoma 88.5% | LOX IMVI melanoma 109% | SK-MEL-28 melanoma 110% | SK-MEL-2 melanoma 103% | SN12C renal 94.5% | UO-31 renal 96.7% | TK-10 renal 104% | ACHN renal 103% | CAKI-1 renal 100% | A498 renal 102% | CCRF-CEM leukemia 93% | MOLT-4 leukemia 104%

CC(C)(CNC1CCCCC1)OC(=O)c1ccccc1
inactive: HCT-15 colon 97.7% | HT29 colon 95.5% | SNB-75 CNS 105% | SNB-19 CNS 103% | U251 CNS 100% | PC-3 prostate 91.6% | SK-MEL-5 melanoma 97.7% | UACC-62 melanoma 106% | LOX IMVI melanoma 96.7% | SK-MEL-28 melanoma 114% | SK-MEL-2 melanoma 116% | SN12C renal 95.1% | UO-31 renal 77.2% | TK-10 renal 104% | ACHN renal 108% | CAKI-1 renal 102% | A498 renal 103% | CCRF-CEM leukemia 84.7% | MOLT-4 leukemia 93.8%

Oc1ccc(Br)cc1/C=N/NC(=S)NC12CC3CC(CC(C3)C1)C2
inactive: SNB-75 CNS 53.3% | SNB-19 CNS 45.3% | SK-MEL-5 melanoma 28.6% | UACC-62 melanoma 30.1% | SK-MEL-28 melanoma 51.2% | SK-MEL-2 melanoma 48.2% | SN12C renal 20.1% | TK-10 renal 27.9% | A498 renal 53.3%
active: HCT-15 colon 9.35% | HT29 colon -16.7% | U251 CNS 5.5% | PC-3 prostate -19% | LOX IMVI melanoma -76% | UO-31 renal -2.23% | ACHN renal 2.67% | CAKI-1 renal -35.3% | CCRF-CEM leukemia -21.1% | MOLT-4 leukemia 1.75%

CC(=O)Nc1ccc(C(=O)/C=C/c2ccc(N(C)C)cc2)cc1
inactive: HCT-15 colon 94.1% | HT29 colon 91.3% | SNB-75 CNS 99.7% | SNB-19 CNS 109% | U251 CNS 93.9% | PC-3 prostate 94.6% | SK-MEL-5 melanoma 98.7% | UACC-62 melanoma 102% | LOX IMVI melanoma 96.1% | SK-MEL-28 melanoma 108% | SK-MEL-2 melanoma 95.7% | SN12C renal 98.2% | UO-31 renal 74.5% | TK-10 renal 95.4% | ACHN renal 103% | CAKI-1 renal 97% | A498 renal 104% | CCRF-CEM leukemia 101% | MOLT-4 leukemia 99.2%

N/C(=N\O)c1ccncc1
inactive: HCT-15 colon 100% | HT29 colon 101% | SNB-75 CNS 86.7% | SNB-19 CNS 104% | U251 CNS 106% | PC-3 prostate 102% | SK-MEL-5 melanoma 113% | UACC-62 melanoma 98.1% | LOX IMVI melanoma 96.2% | SK-MEL-28 melanoma 109% | SK-MEL-2 melanoma 100% | EKVX NSCLC 98.9% | SN12C renal 106% | UO-31 renal 88% | TK-10 renal 95.8% | ACHN renal 103% | CCRF-CEM leukemia 106% | MOLT-4 leukemia 114%

Oc1ccc(CN(Cc2ccc(C(F)(F)F)cc2)Cc2ccc(O)c3ncccc23)c2cccnc12
inactive: HCT-15 colon 20.5% | HT29 colon 11.3% | SNB-75 CNS 33.5% | SNB-19 CNS 30.8% | PC-3 prostate 12.9% | LOX IMVI melanoma 18.7% | SK-MEL-28 melanoma 32.3% | SK-MEL-2 melanoma 24.5% | EKVX NSCLC 19% | TK-10 renal 14.7% | A498 renal 41.6% | MOLT-4 leukemia 10.4%
active: U251 CNS 1.77% | SK-MEL-5 melanoma -32.6% | UACC-62 melanoma -21.3% | UO-31 renal 4.59% | ACHN renal 9.38% | CAKI-1 renal 5.6% | CCRF-CEM leukemia 8.17%

Oc1ccc([S+](c2ccc(O)cc2)c2ccc(O)cc2)cc1
inactive: HCT-15 colon 97.4% | HT29 colon 108% | SNB-75 CNS 92.5% | SNB-19 CNS 99.7% | U251 CNS 103% | PC-3 prostate 97.9% | SK-MEL-5 melanoma 100% | UACC-62 melanoma 101% | LOX IMVI melanoma 107% | SK-MEL-28 melanoma 105% | SK-MEL-2 melanoma 117% | SN12C renal 95.2% | UO-31 renal 87.5% | TK-10 renal 115% | ACHN renal 106% | CAKI-1 renal 102% | A498 renal 71.3% | CCRF-CEM leukemia 100% | MOLT-4 leukemia 89.2%

CC1Cc2cc(F)ccc2-n2cccc21 (stereo unspecified)
inactive: HCT-15 colon 95% | HT29 colon 106% | SNB-75 CNS 96.1% | SNB-19 CNS 121% | U251 CNS 102% | PC-3 prostate 98.2% | SK-MEL-5 melanoma 109% | UACC-62 melanoma 110% | LOX IMVI melanoma 91.7% | SK-MEL-28 melanoma 107% | SK-MEL-2 melanoma 104% | EKVX NSCLC 107% | UO-31 renal 99.5% | TK-10 renal 96.5% | ACHN renal 106% | CAKI-1 renal 101% | A498 renal 90.7% | CCRF-CEM leukemia 111% | MOLT-4 leukemia 113%

O=C(O)CS(=O)c1ccc(Cl)cc1 (stereo unspecified)
inactive: HCT-15 colon 95.9% | HT29 colon 105% | SNB-75 CNS 103% | SNB-19 CNS 104% | U251 CNS 99.7% | PC-3 prostate 110% | SK-MEL-5 melanoma 102% | UACC-62 melanoma 111% | LOX IMVI melanoma 91% | SK-MEL-28 melanoma 105% | SK-MEL-2 melanoma 114% | SN12C renal 104% | UO-31 renal 102% | TK-10 renal 96.1% | ACHN renal 95.2% | CAKI-1 renal 115% | A498 renal 91.9% | CCRF-CEM leukemia 98.5% | MOLT-4 leukemia 90.5%

O=C(O)c1ccc(Br)nc1
inactive: HCT-15 colon 97.8% | HT29 colon 96.1% | SNB-75 CNS 81.7% | SNB-19 CNS 95.3% | U251 CNS 93.8% | PC-3 prostate 97.3% | SK-MEL-5 melanoma 102% | UACC-62 melanoma 95.8% | LOX IMVI melanoma 97.2% | SK-MEL-28 melanoma 104% | SK-MEL-2 melanoma 96.1% | EKVX NSCLC 95.6% | SN12C renal 98.1% | UO-31 renal 86.3% | TK-10 renal 86.8% | ACHN renal 103% | CCRF-CEM leukemia 95.7% | MOLT-4 leukemia 99.8%

S=C(N/N=C/c1cc(Cl)cc(Cl)c1)NC12CC3CC(CC(C3)C1)C2
active: ACHN renal 4.44% | CAKI-1 renal -1.81%
inactive: HCT-15 colon 84.9% | HT29 colon 49.9% | SNB-75 CNS 45.6% | SNB-19 CNS 93.6% | U251 CNS 40.6% | PC-3 prostate 75.5% | SK-MEL-5 melanoma 97% | UACC-62 melanoma 89.5% | LOX IMVI melanoma 45.1% | SK-MEL-28 melanoma 90.9% | SK-MEL-2 melanoma 116% | SN12C renal 88.6% | UO-31 renal 69% | TK-10 renal 11.1% | A498 renal 57.1% | CCRF-CEM leukemia 50.8% | MOLT-4 leukemia 94.1%
